Screening results deposited in PubChem by National Center for Advancing Translational Sciences (NCATS).
Giardia killer – kills Giardia lamblia | 340,000 compounds, 0.15% hits | activity change, % at 7.66 µM, hits read low | AID 540267 | Giardia lamblia trophozoite viability; in the data active means activity change below about -80%; inconclusive means between about -30% and that limit;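 further: parasites exposed to compound for two days anaerobically before the ATP read; on the % scale 0 is the no-effect control and ±100 the full control effect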
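Anaerobic 48 hrs incubation at 37 deg C of 100 trophozoites/well with test compounds; ATPLite 1-Step luminescence, 15-30 min RT, reports cellular ATP as viability.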
KB-3-1 cytotox – kills parental KB-3-1 adenocarcinoma cells; KB-3-1 viability, CellTiter-Glo ATP luminescence, 72 h; Potency, µM (series often up to 46.1 µM), most hits filed as cytotoxic; 400,000 compounds, 1.4% hits; AID 1347075; further: potency means the concentration at half of the fitted maximal effect; on the % scale 0 is the no-effect control and ±100 the full control effect; nearly all actives have a fitted effect of over 60% in size
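Using CellTiter-Glo luminescence, growth of non-resistant KB-3-1 adenocarcinoma cells is assessed 72 h after pin-tool compound addition at 37 °C. Normalized responses across the concentration series yield fitted curves.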
SW480 rereplic – DNA re-replication induction in SW480 cells; SW480 DNA re-replication, Hoechst DNA content imaging, 48 h; AID 624297; 340,000 compounds, 1.8% hits; Potency, µM (highest dose often 46.1 µM), without a hit: at the top dose re-replication activation, hits mostly activators; further: potency means the concentration at half of the fitted maximal effect; % of control where 0% means no effect; nearly all actives have a fitted effect of over 55% in size
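Cells (250 per well) received 23 nL compound or DMSO by pin tool and were kept 48 hr at 37 C, 5% CO2. Nuclei were then stained with Hoechst for 40 min and scanned for DNA content.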
MCF10A rereplic – inducers of DNA re-replication in MCF 10A breast cells; 350,000 compounds, 2.9% hits; AID 624296; MCF 10A DNA re-replication, Hoechst nuclear intensity, 48 h; Potency, µM (series often up to 46.1 µM), for inactives: at the highest dose activity, positive = re-replication, most hits filed as activators; further: potency means the concentration at half of the fitted maximal effect; % of control where 0% means no effect; nearly all actives have a fitted effect of over 50% in size
KB-V1 MDR tox – KB-V1 MDR subline cytotoxicity | KB-V1 MDR cells viability, CellTiter-Glo, 72 h | Potency, µM (doses to about 46.1 µM), actives largely listed as cytotoxic | 400,000 compounds, 3.4% hits; further: potency means the concentration at half of the fitted maximal effect; on the % scale 0 is the no-effect control and ±100 the full control effect; nearly all actives have a fitted effect of over 60% in size
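Cytotoxicity toward P-gp-expressing KB-V1 cells was determined as loss of CellTiter-Glo luminescence after 72 h at 37 degrees C. Compounds were tested in quantitative HTS format across a concentration range, with curves fitted to normalized data.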
ASM inhibitor – blocks human secretory acid sphingomyelinase; P17405; placental ASM, HMU-PC fluorogenic substrate, 60 min; 340,000 compounds, 0.006% hits; Potency, µM (doses to about 57.5 µM), without a hit: at the highest dose activity change, negative = inhibition, most hits filed as inhibitors; AID 504937; further: potency means the concentration at half of the fitted maximal effect
Target sequence (P17405 47-631 limits assumed): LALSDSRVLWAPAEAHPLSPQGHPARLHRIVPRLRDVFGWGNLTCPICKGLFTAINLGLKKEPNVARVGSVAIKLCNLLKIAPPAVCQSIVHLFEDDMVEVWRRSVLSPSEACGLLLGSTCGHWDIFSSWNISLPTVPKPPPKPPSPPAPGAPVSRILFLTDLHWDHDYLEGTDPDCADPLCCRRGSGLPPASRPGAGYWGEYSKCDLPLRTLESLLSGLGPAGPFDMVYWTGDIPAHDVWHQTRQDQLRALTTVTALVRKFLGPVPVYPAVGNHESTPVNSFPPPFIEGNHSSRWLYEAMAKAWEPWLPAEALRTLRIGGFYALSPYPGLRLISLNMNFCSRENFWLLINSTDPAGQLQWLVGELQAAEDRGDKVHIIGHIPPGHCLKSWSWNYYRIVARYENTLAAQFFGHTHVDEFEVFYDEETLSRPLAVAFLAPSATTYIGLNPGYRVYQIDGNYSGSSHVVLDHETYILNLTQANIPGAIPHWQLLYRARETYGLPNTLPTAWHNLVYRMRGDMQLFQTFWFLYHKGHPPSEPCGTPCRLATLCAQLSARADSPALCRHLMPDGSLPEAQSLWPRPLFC
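qHTS format. ASM enzyme prepared from human placenta hydrolyses the fluorogenic substrate HMU-PC0 (9 uM final) over 60 min at 37 °C after a 10 min compound preincubation.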
* marks the source's active call; other numbers are inactive results; i = inactive; ? = inconclusive; nt = no result given; [ ] = another dose, or the depositor's remark. Rows were chosen to be rich in hits. Some 6.9% of all compounds tested hit in one or more screens of this group. Unless noted, the call rests on the fitted dose curve; in most records, active means well fitted curve in the direction sought with a large enough effect; inconclusive means small, poorly fitted or top-dose-only effect, or another doubt; inactive means no such curve, though single readings can be large; an effect the other way counts as inactive or inconclusive.

SMILES | Giardia killer | KB-3-1 cytotox | SW480 rereplic | MCF10A rereplic | KB-V1 MDR tox | ASM inhibitor
COc1cc2c(cc1OC)C(C)N(C(=O)c1cc3c(s1)-c1ccccc1OC3)CC2 (configuration not stated) | 15 | ? | 13% | ? | ? | 493%
CCOC(=O)N1CCC(n2c(SCC(=O)c3ccccc3)nc3ccsc3c2=O)CC1 | -5 | i | -3% | 0% | i | 2%
COc1ccc(CSc2ccc(-c3nc4ccccn4c3NCc3ccccc3)cc2OC)cc1 | 1 | ? | ? | 23µM* | ? | i
O=C(CC1C[C@H](C(=O)N2CCCCC2)[C@@]2(CCc3ccccc3)c3[nH]c4ccccc4c3CCN2C1=O)NCCc1ccccn1 (some centres not stated) | 4 | ? | -54%[9.22 µM] | 24% | 12µM* | -6%
c1ccc(-c2cc3c(N4CCN(c5ccccc5)CC4)ncnc3s2)cc1 | 15 | i | 4% | 12µM* | ? | -11%
Cc1ccc(NC(=O)CCc2c[nH]c3ccccc23)nc1 | -3 | 4.1µM* | 3.3µM* | ? | ? | -2%
COc1ccc(C(C(=O)NC2CCCC2)N(C(=O)c2snc(-c3ccc(F)cc3)c2N)c2ccc(F)cc2)cc1 (configuration not stated) | -1 | ? | 16µM* | ? | ? | 9%
Cc1cc(C)c(S(=O)(=O)N2CCN(C(=O)CCOc3ccccc3C)CC2)c(C)c1 | 13 | ? | -6% | 0% | 5.2µM* | -1%
COc1ccc(N/N=C(/N=Nc2nc(C)cc(=O)[nH]2)c2ccccc2)cc1 | -18 | 6.5µM* | ? | ? | ? | -16%
O=[N+]([O-])c1cccc(NC2=NCCC2)c1 | 6 | 13µM* | 0% | -1% | i | 7%
CC[n+]1ccc(/C=C/c2c[nH]c3ccccc23)cc1 | 11 | 1.8µM* | ? | ? | i | -14%
CCc1cccc2c(C(=S)N3CCCC3)c[nH]c12 | 5 | i | -14% | -2% | i | 3%
Cc1cc(NC(=O)CCN2C(=O)C3C4CCC(C4)C3C2=O)c(C)cc1Br (configuration not stated) | 12 | i | -2% | 4% | 15µM* | 5%
CCOC(=O)c1c(/N=C/N(C)C)sc(C)c1C | 15 | i | -7% | 1% | i | 1%
CC(OC(=O)CNS(=O)(=O)c1ccc(C#N)cc1)C(=O)Nc1cccc(C#N)c1 (configuration not stated) | 14 | i | -8% | -1% | i | 0%
Cc1ccc(C)c(NC(=O)CSc2nnc([C@@H]3CCCN3C(=O)OC(C)(C)C)o2)c1 | 14 | i | 0% | -3% | i | 4%
Cc1nc2c(o1)C(=O)c1ccccc1C2=Nc1ccccc1 | -101* | 4.6µM* | 4.1µM* | 6.5µM* | 3.3µM* | 0%
O=C(NCCc1csc2nc(-c3ccccc3F)nn12)c1ccco1 | nt | i | nt | nt | i | nt
CC(=O)Nc1ccc2nc(NC(=O)c3ccco3)sc2c1 | -15 | i | 2% | 2% | i | 4%
COc1ccc(CN2C(=O)C(CC(=O)NCCCCc3ccccc3)CC(C(=O)N3CCCCCC3)=C2C)cc1 (configuration not stated) | nt | nt | nt | nt | i | nt
COC(=O)c1cc2occc2n1Cc1nc(-c2ccccc2)oc1C | nt | i | nt | nt | i | nt
Cc1c(Cc2ccccc2)sc(/N=C/c2ccc3ccccc3c2)c1C(N)=O | -8 | ? | 1.2µM* | 2.9µM* | 0.92µM* | 70%
Cc1ccc(SCC(=O)Nc2cccc(NC(=O)c3ccco3)c2)cc1 | 2 | i | -8% | ? | 16µM* | 0%
Cc1oc(-c2cccs2)nc1CN1CC[C@@](O)(c2ccccc2)[C@H]2CCCC[C@@H]21 | -12 | i | -4% | -5% | i | 4%
O=C(Cc1c(F)cccc1Cl)N1CCN(S(=O)(=O)c2cccs2)CC1 | -2 | i | -12% | -2% | i | -6%
COc1ccc2nc(NC(=O)c3ccoc3C)sc2c1 | -17 | i | 13% | ? | 7.3µM* | 1%
Cc1cc(Cl)n2nc(C)c(-c3ccc(Cl)cc3)c2n1 | -6 | i | ? | 16µM* | i | -8%
CCn1c(O)c(N=NC(=O)CNC(=O)c2ccco2)c2ccccc21 | -10 | ? | -7% | 2% | i | -2%
CCNC(=S)/N=C(\N)Nc1nc(C)c2cc(C)ccc2n1 | 1 | ? | 6% | 6% | 9.2µM* | -3%
